C diff HTS: inhibitors of Clostridium difficile growth. Clostridium difficile clinical isolate growth, OD600, 24 h; hits give low values. growth activity, negative = inhibition, % at 16 µg/mL (by protocol). AID 1259249. 86,000 tested, 0.25% active;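 active = mean growth activity at or below -80% and every replicate also at or below -80%; inconclusive = mean at or below -80% but some replicate above -80%; inactive = mean growth activity above -80%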;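 also: 0% = DMSO wells and -100% = levofloxacin 16 µg/mL wells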
Pf Dd2 inh: P. falciparum Dd2 growth inhibition; activity change, % at 10 µM; SYBR Green, 72 h; hits give low values; 94,000 tested, 2.3% active; in the data active = activity change below about -80%; inconclusive = no clear call, values can overlap the other calls
T cruzi growth-1: blocks T. cruzi growth in NIH3T3 culture; T. cruzi beta-gal in NIH3T3, GalScreen luminescence, 90 h; inhibition, % at 8.34 µM; 77,000 tested, 5.9% active; AID 624255;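 active = mean inhibition above about 93%, with at least 55% of replicates each passing it, limit read from the data, passing the limit was not always enough; inconclusive = only one of those two conditions holds; inactive = neither condition holds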
T cruzi growth-2: inhibitors of T. cruzi proliferation; shares compounds with T cruzi growth-1; T. cruzi beta-gal in NIH3T3, GalScreen luminescence, 90 h; inhibition, % at 8.35 µM; 5,600 tested, 72% active; AID 651739;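 active = mean replicate inhibition above about 95% and at least 55% of replicates individually reaching it, limit read from the data; inconclusive = only one of the two criteria is met; inactive = neither criterion is met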
T cruzi growth-3: inhibitors of T. cruzi proliferation; shares compounds with T cruzi growth-1; T. cruzi beta-gal in NIH3T3, GalScreen luminescence, 90 h; inhibition, % at 2.09 µM; 5,600 tested, 21% active;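 active = mean inhibition above about 95%, with at least 55% of replicates also reaching it, limit read from the data; inconclusive = meets just one of the two conditions; inactive = meets neither condition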;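 also: plate controls were neutral control median for no effect and positive control median for full effect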
NIH3T3 tox: kills mouse NIH/3T3 fibroblasts; shares compounds with T cruzi growth-1; NIH/3T3 viability, CellTiter-Glo ATP luminescence, 90 h; cytotoxicity (signal decrease), % at 8.35 µM; 5,600 tested, 14% active; AID 651742;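 active = mean signal decrease across replicates above about 35% based on untreated-well scatter, with enough replicates individually passing, limit read from the data; inconclusive = no rule stated though some were filed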;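 also: 0% = median of neutral control wells and 100% = median of positive control wells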
NIH3T3 tox 2: NIH/3T3 (mouse) viability loss. shares compounds with T cruzi growth-1. NIH/3T3 viability, CellTiter-Glo ATP luminescence, 90 h. inhibition, % at 24.9 µM. 5,600 tested, 56% active. AID 651744;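 active = mean loss of cell viability signal at or above a set limit, and enough replicates individually reaching it; inconclusive = meets only the mean limit or only the replicate share; inactive = meets neither condition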;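 also: 0% = median of neutral control wells and 100% = median of positive control wells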
The depositor's hits bear a star; u = inconclusive; x = no result given. Compounds with a hit are over-represented: about 6.7% of the library has one in this group of screens.

SMILES	C diff HTS	Pf Dd2 inh	T cruzi growth-1	T cruzi growth-2	T cruzi growth-3	NIH3T3 tox	NIH3T3 tox 2
O=S(=O)(Cc1ccccc1)N1CCCCN2[C@@H](CO)[C@@H](c3ccc(-c4ccccc4)cc3)[C@@H]2C1	23.1	-64.6	99.1*	102.5*	76.0	30.5	106.7*
C[C@@H]1CN([C@H](C)CO)C(=O)c2ccccc2-c2ccccc2CO[C@@H]1CN(C)C(=O)Nc1cccc(Cl)c1Cl	-3.0	-69.3	x	x	x	x	x
COc1ccc(-c2ccc3c(c2)O[C@H](CN(C)C(=O)Nc2ccccc2F)[C@H](C)CN([C@H](C)CO)S3(=O)=O)cc1	-3.7	-29.6	84.3	x	x	x	x
O=C(c1ccccn1)N1CC(=O)N2[C@@H](CO)[C@H](c3ccc(C#Cc4ccccc4)cc3)[C@@H]2C1	-6.2	10.9	x	x	x	x	x
CN1C(=O)c2cc(NC(=O)Nc3ccccc3F)ccc2OC[C@@H]2O[C@@H](CC(=O)NCCc3ccncc3)CC[C@H]21	x	9.0	10.9	x	x	x	x
C[C@H]1CCCCO[C@@H](CN(C)C(=O)C2CCCCC2)[C@@H](C)CN([C@@H](C)CO)C(=O)c2cc(NC(=O)Nc3ccc(F)cc3)ccc2O1	-3.9	-85.1*	u	111.0*	23.6	-6.6	6.7
CN(C)C(=O)c1cccc(-c2ccc3c(c2)[C@@H]2[C@@H](CCN2C(=O)Cc2ccccn2)[C@@H](CO)N3C)c1	6.2	-20.4	26.8	x	x	x	x
COc1ccc(C#Cc2ccc3c(c2)O[C@@H](CN(C)C(=O)NC2CCCCC2)[C@H](C)CN([C@H](C)CO)S3(=O)=O)cc1	-6.7	-75.1	u	103.1*	99.1*	-12.7	12.7
COc1cccc(-c2ccc([C@@H]3[C@H]4CN(CC5CC5)CCCCN4[C@H]3CO)cc2)c1	0.2	9.9	93.1	x	x	x	x
C[C@H](CO)N1C[C@H](C)[C@H](CN(C)S(=O)(=O)c2ccc(F)cc2)Oc2ccc(NC(=O)Cn3cnnn3)cc2CC1=O	-8.4	2.7	-12.6	x	x	x	x
COc1ccc(S(=O)(=O)Nc2ccc3c(c2)C(=O)N([C@H](C)CO)C[C@H](C)[C@H](CN(C)S(=O)(=O)c2ccccc2)OCCCC[C@H](C)O3)cc1	-10.1	-32.0	x	x	x	x	x
CC(=O)N(C)C[C@H]1Oc2cc(-c3ccc(F)cc3)ccc2S(=O)(=O)N([C@@H](C)CO)C[C@@H]1C	-1.1	-6.7	8.3	x	x	x	x
O=C(NCC[C@H]1CC[C@@H](NC(=O)C2CCC2)[C@H](CO)O1)c1cnccn1	-2.6	-5.6	184.5*	56.3	4.7	-7.1	10.2
C[C@H](CO)N1C[C@H](C)[C@@H](CN(C)Cc2ccncc2)Oc2cc(-c3ccccc3)ccc2S1(=O)=O	x	-21.9	61.0	x	x	x	x
O=C(C[C@H]1CC[C@@H]2[C@H](COC[C@@H](O)CN2S(=O)(=O)c2ccc(Cl)cc2)O1)NCc1ccc(Cl)c(Cl)c1	x	-9.8	97.2*	104.2*	23.5	8.8	62.2*
C[C@@H]1CN([C@@H](C)CO)C(=O)c2cc(NS(=O)(=O)c3cn(C)cn3)ccc2O[C@@H](C)CCCCO[C@@H]1CN(C)C(=O)C1CCCCC1	2.9	12.6	28.1	x	x	x	x
C[C@H](CO)N1C[C@H](C)[C@@H](CN(C)Cc2ccccc2)Oc2cc(-c3cncnc3)ccc2S1(=O)=O	-3.9	-5.6	113.3*	92.3	u	37.9*	70.1*
C[C@H](CO)N1C[C@H](C)[C@@H](CN(C)Cc2ccc(Oc3ccccc3)cc2)Oc2c(NS(=O)(=O)c3ccccc3)cccc2C1=O	-9.3	-17.7	x	x	x	x	x
O=C(c1ccccn1)N1C[C@H]2[C@@H](c3ccccc31)[C@H](CO)N2C(=O)Nc1ccccc1Cl	-6.2	-1.5	65.9	x	x	x	x
C[C@@H]1CN([C@@H](C)CO)S(=O)(=O)c2ccc(-c3ccccc3)cc2O[C@H]1CN(C)C(=O)C1CC1	-3.5	-12.5	u	78.0	29.3	38.3*	58.8*
O=C(NCCc1ccncc1)[C@@H]1[C@@H](CO)[C@@H]2Cn3c(ccc(-c4ccccc4)c3=O)[C@H]1N2	-3.4	18.4	10.9	x	x	x	x
CCCNC(=O)C[C@H]1CC[C@@H]2[C@H](COC[C@@H](O)CN2C(=O)Nc2ccc(Cl)c(Cl)c2)O1	36.9	-28.2	-93.4	x	x	x	x
CC(=O)N1CC[C@@H]2[C@H]1c1cc(-c3ccccc3)ccc1N(C)[C@@H]2CO	-10.4	11.7	71.3	x	x	x	x
C[C@H](CO)N1C[C@H](C)[C@@H](CN(C)C(=O)C2CCCCC2)OCCCC[C@H](C)Oc2ccc(NC(=O)CCC(F)(F)F)cc2C1=O	-7.2	4.3	-7.9	x	x	x	x
Cc1noc(C)c1S(=O)(=O)N(C)C[C@@H]1Oc2ccc(NS(C)(=O)=O)cc2CC(=O)N([C@H](C)CO)C[C@@H]1C	-3.0	11.8	-26.6	x	x	x	x
SMILES	C diff HTS	Pf Dd2 inh	T cruzi growth-1	T cruzi growth-2	T cruzi growth-3	NIH3T3 tox	NIH3T3 tox 2
Cc1cccc(S(=O)(=O)N2CCCCN3[C@H](CO)[C@@H](c4ccc(C#C[C@H](C)O)cc4)[C@@H]3C2)c1	2.3	-32.6	80.2	x	x	x	x
COc1ccc(NC(=O)N2CCCCN3[C@H](C2)[C@H](c2ccc(C#CCC(C)C)cc2)[C@@H]3CO)cc1	3.2	-43.3	118.5*	92.2	61.1	13.6	100.1*
Cc1cccc(S(=O)(=O)N2CCCCN3[C@H](C2)[C@H](c2ccc(C#C[C@H](C)O)cc2)[C@@H]3CO)c1	16.1	-17.0	109.7*	110.3*	63.4	41.4*	13.9
C[C@@H]1CN([C@H](C)CO)C(=O)c2cccc(NS(C)(=O)=O)c2O[C@H]1CN(C)S(=O)(=O)c1cccs1	x	-4.7	0.4	x	x	x	x
CC(C)(C)[S@](=O)N1Cc2cc(C(=O)NCCc3ccncc3)nc(-c3cccc(-c4ccc(C#N)cc4)c3)c2[C@@H]1CCO	x	-73.7	97.0*	112.3*	90.8	46.1*	38.5*
Cc1cccc(-c2ccc([C@H]3[C@@H](CO)N4CCCCN(C(=O)c5cccnc5)C[C@H]34)cc2)c1	-0.5	25.3	113.7*	96.4*	74.6	10.2	u
C[C@H]1CN([C@@H](C)CO)S(=O)(=O)c2ccc(C#CC3CC3)cc2O[C@@H]1CN(C)C(=O)Nc1cc(F)ccc1F	x	-54.6	111.1*	107.9*	79.3	39.4*	36.3*
COc1ccc(NC(=O)Nc2ccc3c(c2)C(=O)N([C@@H](C)CO)C[C@@H](C)[C@H](CN(C)C(=O)C2CCCCC2)OCCCC[C@H](C)O3)cc1	-6.3	-32.5	65.3	x	x	x	x
CC(C)CC#Cc1ccc2c(c1)O[C@@H](CN(C)C(=O)NC1CCCC1)[C@@H](C)CN([C@H](C)CO)S2(=O)=O	-10.2	-27.7	119.3*	105.5*	93.8	-2.9	101.9*
COc1ccc(S(=O)(=O)Nc2ccc3c(c2)C(=O)N([C@H](C)CO)C[C@@H](C)[C@@H](CN(C)Cc2ccc4c(c2)OCO4)O3)cc1	4.3	1.8	x	x	x	x	x
CCC(=O)N1[C@H](CN(C)C(C)=O)[C@@H](c2ccc(-c3cccc(F)c3)cc2)[C@@H]1CO	-8.6	11.0	7.3	x	x	x	x
